Source: PubChem BioAssay AID1159580 (chemical genetic matrix, 2015)
Among all 5,500 compounds or so, about 2,000 (36%) were called active. Not shown: some 18% with an inconclusive outcome. Rule as the data show it: active = normalized growth mostly below about 0.91 (no sharp cut-off); inconclusive = no clear call, values can overlap the other calls; inactive = mostly above about 0.92. Some of the results follow.

Experiment: chemical genetic growth profiling, strain panel (AID 1159580);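 also: tested at 20 µM; growth read once vehicle control cultures reached saturation at 30 °C; 1 = growth at the plate median or of vehicle wells; lower values mean less growth of the strain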
Conditions: S. cerevisiae deletion strains, growth OD
[1] = locus YHR030C, strain SLT2, hits give low values
[2] = locus YHR079C, strain IRE1, hits give low values
[3] = locus YJL095W, strain BCK1, hits give low values
[4] = locus YJR066W, strain TOR1, hits give low values
[5] = locus YLR113W, strain HOG1, hits give low values
[6] = locus YNL183C, strain NPR1, hits give low values
[7] = locus YOR231W, strain MKK1, hits give low values
[8] = locus YPL256C, strain CLN2, hits give low values

Measured: normalized growth

CCC(CO)NC(=O)C1C=C2c3cccc4c3c(cn4C)CC2N(C)C1 (stereo unspecified)
inactive: locus YAL013W, strain DEP1, hits give low values 0.988 | locus YAL040C, strain CLN3, hits give low values 1.08 | locus YCL061C, strain MRC1 (second series), hits give low values 0.999 | locus YDR150W, strain NUM1, hits give low values 1 | locus YDR363W, strain ESC2, hits give low values 0.972 | locus YER002W, strain NOP16, hits give low values 0.998 | locus YGR078C, strain PAC10, hits give low values 1 | locus YGR229C, strain SMI1, hits give low values 0.999 | locus YMR263W, strain SAP30, hits give low values 0.994 | locus YMR307W, strain GAS1, hits give low values 0.962 | locus YNL128W, strain TEP1, hits give low values 1.02 | locus YNL153C, strain GIM3, hits give low values 1 | locus YNL175C, strain NOP13, hits give low values 0.987 | locus YNL197C, strain WHI3, hits give low values 1.02 | locus YNL224C, strain SQS1, hits give low values 1 | locus YNL322C, strain KRE1, hits give low values 0.989 | locus YOR083W, strain WHI5 (second series), hits give low values 0.988 | locus YPL055C, strain LGE1, hits give low values 0.997 | locus YPL241C, strain CIN2, hits give low values 1

Nc1ccc(S(=O)(=O)O)cc1
inactive: [1] 0.992 | [2] 0.987 | [3] 0.998 | [4] 0.966 | [5] 0.976 | [6] 0.939 | [7] 1.01 | [8] 0.97

CC[C@]1(O)CC2CN(CCc3c([nH]c4ccccc34)[C@@](C(=O)OC)(c3cc4c(cc3OC)N(C=O)[C@H]3[C@@](O)(C(=O)OC)[C@H](OC(C)=O)[C@]5(CC)C=CCN6CC[C@]43[C@@H]65)C2)C1 (stereo partly specified)
inactive: locus YAL021C, strain ccr4, hits give low values 1 | locus YAL026C, strain drs2, hits give low values 0.984 | locus YAL030W, strain snc1, hits give low values 0.993 | locus YBL061C, strain skt5, hits give low values 1 | locus YBR009C, strain hhf1, hits give low values 0.988 | locus YBR023C, strain chs3, hits give low values 0.999 | locus YBR171W, strain sec66, hits give low values 0.978 | locus YBR231C, strain swc5, hits give low values 1.01 | locus YBR279W, strain paf1, hits give low values 0.989 | locus YCL011C, strain gbp2, hits give low values 1.01 | locus YCL016C, strain dcc1, hits give low values 1.03 | locus YCL061C, strain MRC1, hits give low values 0.971 | locus YCL069W, strain vba3, hits give low values 0.968 | locus YCR088W, strain abp1, hits give low values 0.986 | locus YDL005C, strain med2, hits give low values 0.985 | locus YDL040C, strain nat1, hits give low values 0.988 | locus YDR001C, strain nth1, hits give low values 1 | locus YDR069C, strain doa4, hits give low values 0.984 | locus YDR137W, strain rgp1, hits give low values 0.989 | locus YDR159W, strain sac3, hits give low values 0.994 | locus YDR195W, strain ref2 0.978 | locus YDR297W, strain sur2, hits give low values 0.982 | locus YDR334W, strain swr1, hits give low values 0.937 | locus YDR335W, strain msn5, hits give low values 0.977 | locus YDR392W, strain spt3, hits give low values 0.987 | locus YEL003W, strain gim4, hits give low values 0.972 | locus YEL037C, strain rad23, hits give low values 0.981 | locus YEL061C, strain CIN8 (second series), hits give low values 0.968 | locus YER015W, strain faa2, hits give low values 0.997 | locus YER016W, strain bim1, hits give low values 0.989 | locus YER111C, strain swi4, hits give low values 0.989 | locus YER155C, strain BEM2 (second series), hits give low values 0.962 | locus YFR010W, strain ubp6, hits give low values 0.94 | locus YGL167C, strain pmr1, hits give low values 0.972 | locus YGL173C, strain kem1, hits give low values 0.996 | locus YGL227W, strain vid30, hits give low values 0.985 | locus YGL240W, strain doc1, hits give low values 0.966 | locus YGL253W, strain hxk2, hits give low values 1.02 | locus YHR013C, strain ard1, hits give low values 1 | locus YHR027C, strain rpn1, hits give low values 0.992 | [1] 0.972 | [2] 0.97 | locus YHR142W, strain chs7, hits give low values 1.04 | locus YJL092W, strain hpr5, hits give low values 0.973 | locus YJL095W, strain BCK1 (second series), hits give low values 0.988 | [3] 0.958 | locus YJL115W, strain asf1, hits give low values 0.981 | locus YJL129C, strain trk1, hits give low values 1.01 | locus YJL154C, strain vps35, hits give low values 0.972 | locus YJL164C, strain tpk1, hits give low values 0.986 | locus YJL166W, strain qcr8, hits give low values 0.998 | [4] 0.939 | locus YKL160W, strain elf1, hits give low values 1.03 | locus YKR026C, strain gcn3, hits give low values 0.982 | locus YKR091W, strain srl3, hits give low values 0.999 | locus YLL001W, strain dnm1, hits give low values 1.01 | locus YLL026W, hits give low values 0.992 | locus YLL041C, strain sdh2, hits give low values 0.992 | locus YLR027C, strain aat2, hits give low values 0.991 | [5] 0.936 | locus YLR221C, strain rsa3, hits give low values 0.981 | locus YLR258W, strain gsy2, hits give low values 0.994 | locus YLR262C, strain YPT6 (second series), hits give low values 0.954 | locus YLR320W, strain mms22, hits give low values 0.985 | locus YLR342W, strain FKS1, hits give low values 0.984 | locus YLR357W, strain rsc2, hits give low values 0.92 | locus YLR370C, strain arc18, hits give low values 1.01 | locus YLR384C, strain iki3, hits give low values 1.01 | locus YML120C, strain ndi1, hits give low values 0.964 | locus YMR058W, strain fet3, hits give low values 0.982 | locus YMR125W, strain sto1, hits give low values 0.926 | locus YMR129W, hits give low values 0.994 | locus YMR205C, strain PFK2, hits give low values 1.01 | locus YMR231W, strain pep5, hits give low values 0.986 | locus YNL071W, strain lat1, hits give low values 0.973 | [6] 0.933 | locus YNL209W, strain ssb2, hits give low values 1 | locus YNL248C, strain rpa49, hits give low values 0.991 | locus YNL322C, strain KRE1 (second series), hits give low values 0.975 | locus YNR049C, strain mso1, hits give low values 0.975 | locus YOR001W, strain rrp6, hits give low values 0.945 | locus YOR070C, strain gyp1, hits give low values 0.999 | locus YOR080W, strain dia2, hits give low values 0.996 | locus YOR083W, strain WHI5, hits give low values 1.01 | locus YOR106W, strain vam3, hits give low values 0.998 | [7] 0.964 | locus YOR265W, strain rbl2, hits give low values 0.989 | locus YOR270C, strain vph1, hits give low values 1.04 | locus YOR290C, strain snf2, hits give low values 1.02 | locus YPL051W, strain arl3, hits give low values 1.01 | locus YPL078C, strain atp4, hits give low values 1.04 | locus YPL106C, strain sse1, hits give low values 0.953 | locus YPL240C, strain hsp82, hits give low values 0.952 | [8] 1.05
